Here are results for 15 compounds from PubChem BioAssay (NCI).

Compounds without any hit were thinned out: in the full panel of roughly 83,000, 20% have a hit.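 Single-dose data. Exposure time 48 hours. Values below 10 considered active.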 Values without a mark were called inactive. Calls of active or inactive are those of the source.

Among the test systems are T-47D breast; BT-549 breast; MDA-MB-435 melanoma; SW-620 colon; MCF7 breast; HCT-116 colon; HCC-2998 colon; KM12 colon.
Experiment in all cases: NCI-60 one-dose screen, 48 h (100 = growth as untreated, 0 = no growth, -100 = all killed)
Common to all, as to conditions: 10 µM unless noted

For `COc1ccc(/C=N/NC(=O)c2c(N)nn(C)c2Nc2ccccc2)cc1`, the growth in the test on T-47D breast is 42.4%; in the test with BT-549 breast it was 14%; in the test with MDA-MB-435 melanoma it was -31% (active); in the test with SW-620 colon it was 16%; in the test on MCF7 breast it was 17.6%; with HCT-116 colon it was 15%. Besides, the growth in the test with HCC-2998 colon was 59.2%; in the test on KM12 colon, 27.8%.

`CC(=O)OCCCCN1C=C/C(=C\C(=O)n2ccc3ccccc32)c2ccccc21`: the growth is 92.7% in the test with T-47D breast; 113% in the test with BT-549 breast; 106% with MDA-MB-435 melanoma; 98.4% in the test with SW-620 colon; 90.4% in the test on MCF7 breast; 103% in the test on HCT-116 colon. Besides, the growth is 112% in the test on HCC-2998 colon and 97.7% in the test with KM12 colon.

Regarding `COC(=O)c1ccc(NC2=C(Cl)C(=O)C(C)=C(C)C2=O)cc1`, the growth in the test with T-47D breast was -25.9% (active); in the test with BT-549 breast, 77.5%; in the test on MDA-MB-435 melanoma, 7.22% (active); with SW-620 colon it was 35.5%; in the test with MCF7 breast, 35.9%; with HCT-116 colon it was 32.4%. The figures for the growth in the test on HCC-2998 colon and with KM12 colon were 71.1% and 6.69% (active), respectively.

Consider `C/C(=C(/C)C1CC1CCNC1CCC(NC(=O)OC(C)(C)C)CC1)c1ccccc1` (stereo not given), for which the growth in the test on T-47D breast was 45.5%; with BT-549 breast, 85.5%; with MDA-MB-435 melanoma, 52.8%; with SW-620 colon, 60.7%; in the test on MCF7 breast it was 15.5%; in the test on HCT-116 colon it was 33.6%. Also, the growth in the test with HCC-2998 colon was -55.6% (active); with KM12 colon, 73.7%.

`COc1ccc(C(=O)c2c(N)c(C#N)cn2-c2ccc(Cl)cc2Cl)cc1`: the growth with T-47D breast was 92.9%; in the test with BT-549 breast, 111%; in the test with MDA-MB-435 melanoma, 97.4%; in the test with SW-620 colon, 98.3%; in the test on MCF7 breast it was 99.4%; with HCT-116 colon, 97.7%. The growth was 103% in the test with HCC-2998 colon and 102% in the test with KM12 colon.

Consider `CCOC(=O)C(=O)Nc1ccc2c(ccn2C(=O)c2cccc(F)c2)c1`, for which the growth with T-47D breast was 99.1%; in the test on BT-549 breast, 88.8%; in the test on MDA-MB-435 melanoma it was 100%; in the test with SW-620 colon it was 98.7%; in the test with MCF7 breast it was 89.6%; in the test with HCT-116 colon it was 102%. The growth in the test with HCC-2998 colon is 103%; in the test on KM12 colon, 98.2%.

As for `CN1CCN(CC#CCn2c3c(c4ccccc42)C[C@]2(C)[C@H]4CC=C5[C@@H]6CC(C)(C)CC[C@]6(C(=O)N6CCOCC6)CC[C@@]5(C)[C@]4(C)CC[C@H]2C3(C)C)CC1`, the growth was 78.7% with T-47D breast; 96.2% in the test on BT-549 breast; 82.7% in the test on MDA-MB-435 melanoma; 11.6% in the test on SW-620 colon; -3.42% (active) in the test with MCF7 breast; 22% in the test with HCT-116 colon. The growth is 85.4% in the test on HCC-2998 colon and 66% with KM12 colon.

Take `O=C(CN1CCN(c2cc(=O)[nH]c3ccc(F)cc23)CC1)N(c1ccccc1)c1ccccc1`: the growth in the test on T-47D breast is 97.4%; with BT-549 breast, 104%; with MDA-MB-435 melanoma, 102%; in the test with SW-620 colon it was 104%; with MCF7 breast it was 96.7%; with HCT-116 colon, 98%. Further, the growth was 106% in the test on HCC-2998 colon and 107% in the test with KM12 colon.

With `Brc1cccc(-c2cc(-c3ccc4c(c3)OC=CO4)[nH]n2)c1`, the growth in the test on T-47D breast is 44.3%; in the test with BT-549 breast it was 63.8%; in the test with MDA-MB-435 melanoma, -25.2% (active); in the test with SW-620 colon it was 31.5%; with MCF7 breast, 10.1%; in the test with HCT-116 colon, 23.3%. The figures for the growth in the test on HCC-2998 colon and in the test on KM12 colon were 59.8% and 38.1%, respectively.

On to `CCN(CC)CCOc1ccc(C(=C(C)c2ccc(OC)cc2)c2ccc(OCCN(CC)CC)cc2)cc1`, for which the growth in the test with T-47D breast is -45.7% (active); with BT-549 breast, 47.9%; in the test with MDA-MB-435 melanoma it was -71.5% (active); in the test with SW-620 colon, -35.7% (active); in the test on MCF7 breast, -64.5% (active); in the test on HCT-116 colon, 0.525% (active). Further, the results for the growth in the test on HCC-2998 colon and in the test with KM12 colon were 3.44% (active) and 14.7%, respectively.

Regarding `CN1CCN(Cc2ccc(NC(=O)c3cncc(C#Cc4cnc5ccc(OCC6COC6)nn45)c3)cc2C(F)(F)F)CC1`, the growth in the test with T-47D breast was -1.42% (active); in the test on BT-549 breast, -71.5% (active); in the test on MDA-MB-435 melanoma, -92.3% (active); with SW-620 colon, -29.8% (active); with MCF7 breast it was -70.8% (active); in the test on HCT-116 colon, -78.6% (active). The figures for the growth with HCC-2998 colon and with KM12 colon were -77.4% (active) and -73.6% (active), respectively.

Regarding `O=C(NNc1nc2cc(F)cc(F)c2n2cccc12)c1cccnn1`, the growth was 9.21% (active) in the test with T-47D breast; 31.5% in the test on BT-549 breast; 24% in the test on MDA-MB-435 melanoma; 22.1% in the test with SW-620 colon; 10.4% with MCF7 breast; 22.4% in the test with HCT-116 colon. In addition, the figures for the growth in the test on HCC-2998 colon and with KM12 colon were 65.6% and 24.2%, respectively.

`CS(=O)(=O)c1ccc(/C(=N/N=C(N)N)c2ccc(F)cc2)cc1`: the growth in the test with T-47D breast is 94.4%; in the test with BT-549 breast, 98%; in the test on MDA-MB-435 melanoma, 11.4%; in the test on SW-620 colon it was 59.9%; in the test with MCF7 breast, 15.1%; in the test with HCT-116 colon it was 33.7%. The growth with HCC-2998 colon is 90.3%; with KM12 colon it was 58.2%.

Consider `CNc1sc(S(=O)(=O)NC)nc1S(=O)(=O)c1ccc(C)cc1`, for which the growth in the test with T-47D breast is 93.5%; in the test on BT-549 breast, 99.5%; in the test on MDA-MB-435 melanoma it was 105%; with SW-620 colon, 109%; with MCF7 breast, 87.6%; in the test on HCT-116 colon, 100%. For the same compound, the growth with HCC-2998 colon and in the test with KM12 colon was 103% in each case.

Regarding `COc1ccc(/C(=N\N=C(N)N)c2ccc(Cl)cc2)cc1OC`, the growth was 68% with T-47D breast; 81.2% in the test with BT-549 breast; 58% in the test on MDA-MB-435 melanoma; 73.6% with SW-620 colon; 54.5% in the test with MCF7 breast; 34.8% in the test on HCT-116 colon. For the same compound, the growth in the test with HCC-2998 colon is 69.8%; with KM12 colon, 61.5%.
